Pin1 inh: qHTS Assay to Find Inhibitors of Pin1 | Peptidyl-prolyl cis-trans isomerase NIMA-interacting 1 (Homo sapiens), Q13526 | Pin1 FP peptide displacement, HiFluor488, 10 min | Potency, µM (top dose mostly 115 µM), for inactives: at the top dose activity, negative = inhibition, hits mostly inhibitors | hit rate 0.009% among 390,000; active = well fitted inhibition curve with a large enough effect in the polarisation, with a control signal flat, not every such curve was filed as active; inconclusive = small, poorly fitted or top-dose-only effect, or effect the other way, or a change in a side signal; inactive = no such curve, though single readings can be large or run the other way; the % refers to the polarisation; also: potency is read from the fitted curve at half-maximal effect
Target sequence (Q13526 whole entry, looked up): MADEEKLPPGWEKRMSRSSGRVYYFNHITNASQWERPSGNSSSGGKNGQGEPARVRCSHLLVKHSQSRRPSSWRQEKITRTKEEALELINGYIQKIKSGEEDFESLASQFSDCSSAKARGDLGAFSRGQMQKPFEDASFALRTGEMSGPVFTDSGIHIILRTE
PGK inhibitor: qHTS Assay to Find Inhibitors of Phosphoglycerate Kinase. PGK/GAPDH coupled, Kinase-Glo luminescence, 60 min. Potency, µM (series often up to 57.5 µM), for the others: at the highest dose activity change, negative = inhibition, actives largely listed as inhibitors. hit rate 0.043% among 380,000. AID 602233, 2012; also: potency is read from the fitted curve at half-maximal effect; nearly all actives have a fitted effect of over 60% in size
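Luminescent ATP detection (Kinase-Glo Plus) follows a 60-minute room-temperature incubation, with wells lacking PGK as controls. Buffer: 100 mM TEA (pH 7.6), 5 mM MgCl2, 0.01% Tween-20. Coupling enzyme GAPDH (100 nM final) supplies unstable 1,3-BPG in-well.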
PI4K2A block: qHTS for small molecular inhibitors of PI4K2A. Phosphatidylinositol 4-kinase type 2-alpha (Homo sapiens), Q9BTU6. purified PI4K2A, ADP-Glo luminescence, 1 h; active compounds read low. activity change, negative = inhibition, % at 76.9 µM. hit rate 0.13% among 420,000. AID 1346378, 2018; in the data active = activity change below about -50%; inconclusive = mostly about -30% to -49%;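 also: -100% = wells without enzyme as full effect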
Target sequence (Q9BTU6 whole entry, looked up): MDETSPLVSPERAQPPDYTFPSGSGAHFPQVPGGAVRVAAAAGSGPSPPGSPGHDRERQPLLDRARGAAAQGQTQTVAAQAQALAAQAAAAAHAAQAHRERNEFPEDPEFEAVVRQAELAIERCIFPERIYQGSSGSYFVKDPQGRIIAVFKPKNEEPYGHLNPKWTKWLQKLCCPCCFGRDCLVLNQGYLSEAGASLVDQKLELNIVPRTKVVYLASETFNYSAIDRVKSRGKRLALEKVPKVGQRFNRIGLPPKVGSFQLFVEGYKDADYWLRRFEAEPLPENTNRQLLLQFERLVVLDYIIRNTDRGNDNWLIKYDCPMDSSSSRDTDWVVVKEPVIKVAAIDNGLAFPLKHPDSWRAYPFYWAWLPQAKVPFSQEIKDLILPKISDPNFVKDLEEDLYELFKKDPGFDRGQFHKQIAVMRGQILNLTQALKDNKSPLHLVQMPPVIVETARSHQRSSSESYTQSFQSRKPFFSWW
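In this quantitative HTS, ADP production by PI4K2A was quantified luminescently after 1 h at ambient temperature; 100 microM adenosine served as plate-quality control.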
PI5P4K alpha inh: qHTS for Inhibitors of phosphatidylinositol 5-phosphate 4-kinase (PI5P4K). max response, %. PI5P4Kalpha enzyme, ADP-Glo luminescence, 60 min; active compounds read low. AID 652105, 2013. hit rate 1.2% among 330,000; active = max response of -50% or lower; inconclusive = between -30% and -50%; inactive = -30% or higher; also: value at the top dose of about 77 µM
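Luminescence from ADP-Glo served as readout of PI5P4Kalpha activity in a qHTS format. Reaction: enzyme, substrate, compound, ATP at 5 microM final, 60 min at RT.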
ADP-Glo interf: qHTS for Inhibitors of PI5P4K: ADP-Glo counter assay; shares compounds with PI5P4K alpha inh; ADP-Glo detection counter-screen, luciferase luminescence, no enzyme; AID 743285, 2014; 1,100 tested, under 10 active; Potency, µM (titrated, usually from 76.9 µM), inactives show at the highest dose activity change, negative = inhibition, most hits filed as inhibitors
Numbers without * were called inactive; i = inactive; ? = inconclusive; / = not tested or not shown. The full list was thinned out, with hits kept by preference. Unless noted, calls follow the shape of the dose curve; as a rule, active = well fitted curve in the direction sought with a large enough effect; inconclusive = small, poorly fitted or top-dose-only effect, or another doubt; inactive = no such curve, though single readings can be large; an effect the other way counts as inactive or inconclusive. Unless noted, % is scaled to controls: 0 for no effect and ±100 for the full control effect.

SMILES	Pin1 inh	PGK inhibitor	PI4K2A block	PI5P4K alpha inh	ADP-Glo interf
CCC(c1nnnn1Cc1ccccc1)N(Cc1ccccc1)Cc1cc2cc(C)ccc2[nH]c1=O (centres undefined)	1.0%	/	/	/	/
O=S(=O)(O)c1cccc2cccnc12	7.7%	/	/	/	/
COc1ccccc1C(=O)N/C(=C/c1ccco1)C(=O)Nc1cccc(C(=O)O)c1	?	-0.9%	-6.4	?	/
O=C(Nc1n[nH]c(=S)s1)c1ccc2ccccc2c1	-1.3%	1.5%	3.0	-55.2*	/
CCc1ccc(C2CC(=O)N3CN(c4ccccc4)CSC3=C2C#N)cc1 (centres undefined)	-4.0%	i	-8.7	-95.4*	2.4%
O=C(COC(=O)c1ccc2ncsc2c1)NC(=O)C1CCCCC1	0.4%	/	/	/	/
Cc1c(F)cc2c(=O)c(C(=O)O)cn3c2c1CCC3C (centres undefined)	/	/	0.7	/	/
O=S(=O)(c1ccc(Br)cc1)N1CCN(c2nc(-c3ccccc3)nc3ccccc23)CC1	-2.7%	/	/	/	/
C[C@@H]1Cc2cc(O)c(O)c(O)c2C(=O)O1	/	/	-5.6	/	/
Cc1ccc(NC(=O)CN(C)C(=O)c2cccc(-n3cccc3)c2)cc1	/	?	-16.4	-101.1*	-1.3%
COc1cc2nc(Nc3ccc(C)c(Cl)c3)nc(N)c2cc1OC	?	-9.7%	1.1	-59.8*	4.0%
CC(C)(C)OC(=O)NCc1nnc(-c2cc3ccccc3[nH]2)o1	3.1%	/	/	/	/
N#CC1=C2SCN(c3ccc(F)cc3)CN2C(=O)CC1c1cccc(F)c1 (centres undefined)	-1.6%	i	-6.4	-59.4*	2.9%
Cn1nnc(NC(=S)NC(=O)/C=C/c2ccco2)n1	/	-5.5%	-8.3	-70.8*	/
COc1ccc(-c2noc(-c3ccc(N4CCN(c5ccc(OC)cc5)CC4)c([N+](=O)[O-])c3)n2)cc1	8.9%	0.7%	-0.3	/	/
CCOc1cc(NC(C)=O)ccc1C(=O)OC	/	/	-2.6	/	/
CC(C)CCN1C(=O)c2ccc(C(=O)Nc3ccc(O)cc3C(=O)O)cc2C1=O	2.9%	-4.4%	-0.5	-27.4	/
O=C(Nc1ccsc1C(=O)O)c1cccc(C(F)(F)F)c1	-2.4%	-9.1%	-0.4	-58.4*	1.8%
O=C(Nc1ccc2nc(-c3cccs3)c(-c3cccs3)nc2c1)N1CCCC1	-1.1%	/	/	/	/
COCCNc1nc(NCCOc2ccccc2)c2sc(-c3ccccc3)cc2n1	/	/	-3.1	/	-1.3%
CC(C)(C)CC(=O)OCC(=O)[C@@]1(O)CC[C@H]2[C@@H]3CCC4=CC(=O)C=C[C@]4(C)[C@H]3[C@@H](O)C[C@@]21C	/	/	-0.8	/	/
Cn1c(=O)c2c(c3ccccc31)OC(=O)CC2c1cccc(F)c1 (centres undefined)	2.3%	-0.1%	2.2	/	/
COc1ccc2c([N+](=O)[O-])c(N3CCOCC3)[nH]c2c1	/	2.4%	0.3	-1.0	/
Nc1ccc(N(CCO)CCO)cc1	-17.6%	-8.1%	-51.8*	-0.6	/
CCOc1ccccc1OCC1CNCCO1 (centres undefined)	/	/	-0.2	/	/
SMILES	Pin1 inh	PGK inhibitor	PI4K2A block	PI5P4K alpha inh	ADP-Glo interf
COc1cc(/C=C(\C#N)c2ccccn2)cc(OC)c1O	?	4.2%	1.9	-2.9	/
CCn1nc(C(=O)Nc2ccc(Cl)c(S(=O)(=O)N3CCOCC3)c2)c2ccccc2c1=O	-2.4%	3.6%	2.6	11.9	/
CC1(C)NC(=O)N(CC(=O)OCC(=O)c2ccc(Br)s2)C1=O	-5.6%	-8.7%	-4.3	-63.8*	/
COc1ccccc1CNc1nc(NCc2cccc(OC)c2OC)c2sccc2n1	/	/	-3.4	/	2.8%
O=C(c1ccco1)N1CCN(Cc2cc(=O)oc3cc(O)ccc23)CC1	?	3.7%	-1.0	-27.2	/
Cc1nc2ccccc2nc1OCC(=O)NCc1ccc2c(c1)OCO2	32.6%	-3.3%	-20.1	-61.9*	-13.7%
COc1cccc(/C=C2/NC(=O)N(CC(=O)Nc3ccc(C)cc3)C2=O)c1OCc1cccc(C(=O)O)c1	/	-18.4%	-8.9	-26.4	/
CCOc1cc(/C=C2\C(=N)N3N=C(S(C)(=O)=O)SC3=NC2=O)ccc1OCCOc1cccc(OC)c1	?	?	-0.7	-79.7*	/
O=C(CN1CCNCC1)NC1CCCCC1	/	/	-4.4	/	/
CCOc1ccc(NC(=O)c2ccc3c(c2)N(Cc2ccc(F)cc2)C(=O)CS3=O)cc1 (centres undefined)	4.8%	-4.9%	-6.2	-5.4	/
O=C1NC(=S)SC1=Cc1ccc(Cl)cc1	-1.1%	-7.2%	-12.5	-51.0*	/
C#Cc1nc(Nc2cccc(Cl)c2)nc(NC2CCCC2)n1	7.4%	/	/	/	/
CCN(CC)CCN1C(=O)c2ccccc2NC1c1ccc(OC)c(COc2ccc(NC(C)=O)cc2)c1 (centres undefined)	30.5%	/	/	/	/
COCCNC(=O)C(c1ccc(O)cc1)N(Cc1ccco1)C(=O)CCC(=O)Nc1ccccn1 (centres undefined)	-0.3%	-0.5%	-2.1	-8.9	/
O=C(Nc1ccc(O)c2c(=O)cc(-c3ccccc3Cl)oc12)c1ccc(Cl)c(Cl)c1	-0.4%	-7.1%	0.2	0.0	-5.7%
COc1ccccc1/C=C/C=N/n1c(-c2ccco2)n[nH]c1=S	?	-6.1%	1.4	-5.6	/
COc1ccccc1CNc1nc(NC(C)C)nc2cc(-c3ccccc3)sc12	/	/	5.1	/	-9.2%
N#Cc1c(-c2ccc(Cl)cc2Cl)nc2n(c1=O)CCS2	26.4%	-9.9%	-4.5	-54.2*	1.8%
O=C(O)Cn1c(C(=O)Nc2nc(-c3ccccc3Cl)cs2)cc2ccccc21	/	/	-2.9	/	/
Cc1cccc(NC(c2ccc(O)cc2)c2ccc3ccc(C)nc3c2O)n1 (centres undefined)	?	i	-5.7	-52.1*	-9.1%
Cc1ccc(C)c(NC(=O)c2ccc3c(c2)N(Cc2ccc(F)cc2)C(=O)CS3=O)c1 (centres undefined)	?	-10.0%	-2.5	-58.1*	-0.2%
CCCCNC(=S)NCCCc1cnc[nH]1	0.5%	/	/	/	/
Cc1cc(C)c(NC(=O)C(C)n2nc(C)c3sc4ccccc4c3c2=O)c(C)c1 (centres undefined)	8.7%	3.3%	0.3	/	/
Cc1ccc(N2CSC3=C(C#N)C(c4cccs4)CC(=O)N3C2)cc1 (centres undefined)	21.9%	-1.9%	-6.5	-59.9*	-2.7%
COc1ccc(/C=C2/C(=O)N(c3ccccc3)N=C2C)cc1OC	-6.2%	-10.3%	-29.9	-1.0	/
Cc1oc(-c2ccc(Cl)cc2)cc1-c1nn2c(-c3ccoc3C)nnc2s1	16.8%	-13.0%	-12.0	-64.8*	-0.1%

Screening data as filed in PubChem BioAssay.
